# In the supplement of paper PMC4466140:
# B1: unnamed (peptide)
# chain: TSFKGRPKPPKTLKH
# B2: unnamed (peptide)
# chain: STKKPRPPVKSKPKH
# Key:
# Experiment in all cases: SPOT peptide array binding signal intensity (averaged, normalized) (arbitrary units (background-subtracted, floor 0; scale differs between SH3 domains)); higher = stronger binding of the SH3 domain to the peptide
# CaNbp2 = target: CaNbp2
# Procedure, shortened: (§1)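 Binding signal is given in arbitrary units that differ between domains and is the normalized, background-subtracted spot intensity averaged across replicates. Each GST-SH3 fusion from one of four yeast species was made in E. coli BL21(DE3), purified on glutathione Sepharose and incubated at 10 μg/ml overnight at 4°C on cellulose-bound synthetic 15-mer peptides in which cysteines were replaced by serines. Detection used anti-GST antibody, an HRP anti-mouse secondary and luminol, followed by imaging and Genespotter quantification.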
# CaRvs167 = target: CaRvs167
# Procedure, shortened: as §1
# CaRvs167-3 = target: CaRvs167-3
# Procedure, shortened: as §1
# CaSho1 = target: CaSho1
# Procedure, shortened: as §1
# CaSla1-D1-D2 = target: CaSla1-D1-D2
# Procedure, shortened: as §1
# CaSla1-D3 = target: CaSla1-D3
# Procedure, shortened: as §1
# ScAbp1 = target: ScAbp1
# Procedure, shortened: as §1
# ScBbc1 = target: ScBbc1
# Procedure, shortened: as §1
# ScBem1-D1 = target: ScBem1-D1
# Procedure, shortened: as §1
# ScBzz1-D1 = target: ScBzz1-D1
# Procedure, shortened: as §1
# ScBzz1-D2 = target: ScBzz1-D2
# Procedure, shortened: as §1
# ScCyk3 = target: ScCyk3
# Procedure, shortened: as §1
# ScFus1 = target: ScFus1
# Procedure, shortened: as §1
# ScHof1 = target: ScHof1
# Procedure, shortened: as §1
# ScHse1 = target: ScHse1
# Procedure, shortened: as §1
# ScLsb1 = target: ScLsb1
# Procedure, shortened: as §1
# ScLsb2 = target: ScLsb2
# Procedure, shortened: as §1
# ScLsb3 = target: ScLsb3
# Procedure, shortened: as §1
# ScLsb4 = target: ScLsb4
# Procedure, shortened: as §1
# ScMyo3 = target: ScMyo3
# Procedure, shortened: as §1
# ScMyo5 = target: ScMyo5
# Procedure, shortened: as §1
# ScNbp2 = target: ScNbp2
# Procedure, shortened: as §1
# ScPex13 = target: ScPex13
# Procedure, shortened: as §1
# ScRvs167 = target: ScRvs167
# Procedure, shortened: as §1
# ScSho1 = target: ScSho1
# Procedure, shortened: as §1
# ScSla1-D1-D2 = target: ScSla1-D1-D2
# Procedure, shortened: as §1
# ScSla1-D3 = target: ScSla1-D3
# Procedure, shortened: as §1
# SpAbp1-D1 = target: SpAbp1-D1
# Procedure, shortened: as §1
# SpBbc1 = target: SpBbc1
# Procedure, shortened: as §1
# SpBzz1-D1 = target: SpBzz1-D1
# Procedure, shortened: as §1
# SpBzz1-D2 = target: SpBzz1-D2
# Procedure, shortened: as §1
# SpCyk3 = target: SpCyk3
# Procedure, shortened: as §1
# SpHof1 = target: SpHof1
# Procedure, shortened: as §1
# SpHof1-2 = target: SpHof1-2
# Procedure, shortened: as §1
# SpHof1-3 = target: SpHof1-3
# Procedure, shortened: as §1
# SpHse1 = target: SpHse1
# Procedure, shortened: as §1
# SpLsb1 = target: SpLsb1
# Procedure, shortened: as §1
# SpLsb4 = target: SpLsb4
# Procedure, shortened: as §1
# SpMyo1 = target: SpMyo1
# Procedure, shortened: as §1
# SpNbp2 = target: SpNbp2
# Procedure, shortened: as §1
# SpPex13 = target: SpPex13
# Procedure, shortened: as §1
# SpRvs167 = target: SpRvs167
# Procedure, shortened: as §1
# SpSla1-D1-D2 = target: SpSla1-D1-D2
# Procedure, shortened: as §1
# SpSla1-D3 = target: SpSla1-D3
# Procedure, shortened: as §1
# AgAbp1 = target: AgAbp1
# Procedure, shortened: as §1
# AgBbc1 = target: AgBbc1
# Procedure, shortened: as §1
# AgBem1-D1 = target: AgBem1-D1
# Procedure, shortened: as §1
# AgBzz1-D1 = target: AgBzz1-D1
# Procedure, shortened: as §1
# AgBzz1-D2 = target: AgBzz1-D2
# Procedure, shortened: as §1
# AgCyk3 = target: AgCyk3
# Procedure, shortened: as §1
# AgFus1 = target: AgFus1
# Procedure, shortened: as §1
# AgHof1 = target: AgHof1
# Procedure, shortened: as §1
# AgHse1 = target: AgHse1
# Procedure, shortened: as §1
# AgLsb1 = target: AgLsb1
# Procedure, shortened: as §1
# AgLsb4 = target: AgLsb4
# Procedure, shortened: as §1
# AgMyo5 = target: AgMyo5
# Procedure, shortened: as §1
# AgNbp2 = target: AgNbp2
# Procedure, shortened: as §1
# AgRvs167 = target: AgRvs167
# Procedure, shortened: as §1
# AgSho1 = target: AgSho1
# Procedure, shortened: as §1
# AgSla1-D1-D2 = target: AgSla1-D1-D2
# Procedure, shortened: as §1
# AgSla1-D3 = target: AgSla1-D3
# Procedure, shortened: as §1
# CaAbp1-D1 = target: CaAbp1-D1
# Procedure, shortened: as §1
# CaAbp1-D2 = target: CaAbp1-D2
# Procedure, shortened: as §1
# CaBbc1 = target: CaBbc1
# Procedure, shortened: as §1
# CaBem1-D1 = target: CaBem1-D1
# Procedure, shortened: as §1
# CaBzz1-D1 = target: CaBzz1-D1
# Procedure, shortened: as §1
# CaBzz1-D2 = target: CaBzz1-D2
# Procedure, shortened: as §1
# CaCyk3 = target: CaCyk3
# Procedure, shortened: as §1
# CaFus1 = target: CaFus1
# Procedure, shortened: as §1
# CaHof1 = target: CaHof1
# Procedure, shortened: as §1
# CaHse1 = target: CaHse1
# Procedure, shortened: as §1
# CaLsb1 = target: CaLsb1
# Procedure, shortened: as §1
# CaLsb4 = target: CaLsb4
# Procedure, shortened: as §1
# CaMyo5 = target: CaMyo5
# Procedure, shortened: as §1
binder,measurement,setting,value
B1,SPOT peptide array binding signal intensity,CaNbp2,12
same,SPOT peptide array binding signal intensity,CaRvs167,0.833
same,SPOT peptide array binding signal intensity,CaRvs167-3,1.5
same,SPOT peptide array binding signal intensity,CaSho1,0.5
same,SPOT peptide array binding signal intensity,CaSla1-D1-D2,196
same,SPOT peptide array binding signal intensity,CaSla1-D3,≤ 0
same,SPOT peptide array binding signal intensity,ScAbp1,556
same,SPOT peptide array binding signal intensity,ScBbc1,≤ 0
same,SPOT peptide array binding signal intensity,ScBem1-D1,6.5
same,SPOT peptide array binding signal intensity,ScBzz1-D1,26
same,SPOT peptide array binding signal intensity,ScBzz1-D2,18
same,SPOT peptide array binding signal intensity,ScCyk3,≤ 0
same,SPOT peptide array binding signal intensity,ScFus1,≤ 0
same,SPOT peptide array binding signal intensity,ScHof1,8.5
same,SPOT peptide array binding signal intensity,ScHse1,542
same,SPOT peptide array binding signal intensity,ScLsb1,4.75
same,SPOT peptide array binding signal intensity,ScLsb2,≤ 0
same,SPOT peptide array binding signal intensity,ScLsb3,≤ 0
same,SPOT peptide array binding signal intensity,ScLsb4,≤ 0
same,SPOT peptide array binding signal intensity,ScMyo3,3
same,SPOT peptide array binding signal intensity,ScMyo5,≤ 0
same,SPOT peptide array binding signal intensity,ScNbp2,7
same,SPOT peptide array binding signal intensity,ScPex13,1.5
same,SPOT peptide array binding signal intensity,ScRvs167,≤ 0
same,SPOT peptide array binding signal intensity,ScSho1,71
same,SPOT peptide array binding signal intensity,ScSla1-D1-D2,63.5
same,SPOT peptide array binding signal intensity,ScSla1-D3,7
same,SPOT peptide array binding signal intensity,SpAbp1-D1,174
same,SPOT peptide array binding signal intensity,SpBbc1,0.5
same,SPOT peptide array binding signal intensity,SpBzz1-D1,207
same,SPOT peptide array binding signal intensity,SpBzz1-D2,≤ 0
same,SPOT peptide array binding signal intensity,SpCyk3,≤ 0
same,SPOT peptide array binding signal intensity,SpHof1,27
same,SPOT peptide array binding signal intensity,SpHof1-2,≤ 0
same,SPOT peptide array binding signal intensity,SpHof1-3,183
same,SPOT peptide array binding signal intensity,SpHse1,79
same,SPOT peptide array binding signal intensity,SpLsb1,2.5
same,SPOT peptide array binding signal intensity,SpLsb4,12.5
same,SPOT peptide array binding signal intensity,SpMyo1,≤ 0
same,SPOT peptide array binding signal intensity,SpNbp2,22
same,SPOT peptide array binding signal intensity,SpPex13,≤ 0
same,SPOT peptide array binding signal intensity,SpRvs167,2
same,SPOT peptide array binding signal intensity,SpSla1-D1-D2,3
same,SPOT peptide array binding signal intensity,SpSla1-D3,2
B2,SPOT peptide array binding signal intensity,AgAbp1,553
same,SPOT peptide array binding signal intensity,AgBbc1,104
same,SPOT peptide array binding signal intensity,AgBem1-D1,1
same,SPOT peptide array binding signal intensity,AgBzz1-D1,72
same,SPOT peptide array binding signal intensity,AgBzz1-D2,38
same,SPOT peptide array binding signal intensity,AgCyk3,≤ 0
same,SPOT peptide array binding signal intensity,AgFus1,9
same,SPOT peptide array binding signal intensity,AgHof1,1.25
same,SPOT peptide array binding signal intensity,AgHse1,71.5
same,SPOT peptide array binding signal intensity,AgLsb1,≤ 0
same,SPOT peptide array binding signal intensity,AgLsb4,4
same,SPOT peptide array binding signal intensity,AgMyo5,3.25
same,SPOT peptide array binding signal intensity,AgNbp2,9
same,SPOT peptide array binding signal intensity,AgRvs167,1.83
same,SPOT peptide array binding signal intensity,AgSho1,23
same,SPOT peptide array binding signal intensity,AgSla1-D1-D2,7
same,SPOT peptide array binding signal intensity,AgSla1-D3,≤ 0
same,SPOT peptide array binding signal intensity,CaAbp1-D1,1410
same,SPOT peptide array binding signal intensity,CaAbp1-D2,1100
same,SPOT peptide array binding signal intensity,CaBbc1,292
same,SPOT peptide array binding signal intensity,CaBem1-D1,4
same,SPOT peptide array binding signal intensity,CaBzz1-D1,104
same,SPOT peptide array binding signal intensity,CaBzz1-D2,104
same,SPOT peptide array binding signal intensity,CaCyk3,2
same,SPOT peptide array binding signal intensity,CaFus1,29
same,SPOT peptide array binding signal intensity,CaHof1,1.25
same,SPOT peptide array binding signal intensity,CaHse1,≤ 0
same,SPOT peptide array binding signal intensity,CaLsb1,0.5
same,SPOT peptide array binding signal intensity,CaLsb4,≤ 0
same,SPOT peptide array binding signal intensity,CaMyo5,2.5
same,SPOT peptide array binding signal intensity,CaNbp2,21
same,SPOT peptide array binding signal intensity,CaRvs167,0.333
same,SPOT peptide array binding signal intensity,CaRvs167-3,6.25
same,SPOT peptide array binding signal intensity,CaSho1,19.5
same,SPOT peptide array binding signal intensity,CaSla1-D1-D2,318
same,SPOT peptide array binding signal intensity,CaSla1-D3,≤ 0
same,SPOT peptide array binding signal intensity,ScAbp1,2130
same,SPOT peptide array binding signal intensity,ScBbc1,5.5
same,SPOT peptide array binding signal intensity,ScBem1-D1,14
same,SPOT peptide array binding signal intensity,ScBzz1-D1,4.5
same,SPOT peptide array binding signal intensity,ScBzz1-D2,13
same,SPOT peptide array binding signal intensity,ScCyk3,≤ 0
same,SPOT peptide array binding signal intensity,ScFus1,≤ 0
same,SPOT peptide array binding signal intensity,ScHof1,≤ 0
same,SPOT peptide array binding signal intensity,ScHse1,110
same,SPOT peptide array binding signal intensity,ScLsb1,0.5
same,SPOT peptide array binding signal intensity,ScLsb2,3
same,SPOT peptide array binding signal intensity,ScLsb3,153
same,SPOT peptide array binding signal intensity,ScLsb4,1
same,SPOT peptide array binding signal intensity,ScMyo3,5.5
same,SPOT peptide array binding signal intensity,ScMyo5,≤ 0
same,SPOT peptide array binding signal intensity,ScNbp2,22
same,SPOT peptide array binding signal intensity,ScPex13,≤ 0
same,SPOT peptide array binding signal intensity,ScRvs167,≤ 0
same,SPOT peptide array binding signal intensity,ScSho1,269
same,SPOT peptide array binding signal intensity,ScSla1-D1-D2,34.5
same,SPOT peptide array binding signal intensity,ScSla1-D3,16.8
same,SPOT peptide array binding signal intensity,SpAbp1-D1,193
same,SPOT peptide array binding signal intensity,SpBbc1,8
same,SPOT peptide array binding signal intensity,SpBzz1-D1,47
same,SPOT peptide array binding signal intensity,SpBzz1-D2,2
same,SPOT peptide array binding signal intensity,SpCyk3,≤ 0
same,SPOT peptide array binding signal intensity,SpHof1,11.8
same,SPOT peptide array binding signal intensity,SpHof1-2,3.5
same,SPOT peptide array binding signal intensity,SpHof1-3,274
same,SPOT peptide array binding signal intensity,SpHse1,44.5
same,SPOT peptide array binding signal intensity,SpLsb1,383
same,SPOT peptide array binding signal intensity,SpLsb4,30
same,SPOT peptide array binding signal intensity,SpMyo1,≤ 0
same,SPOT peptide array binding signal intensity,SpNbp2,≤ 0
same,SPOT peptide array binding signal intensity,SpPex13,≤ 0
same,SPOT peptide array binding signal intensity,SpRvs167,≤ 0
same,SPOT peptide array binding signal intensity,SpSla1-D1-D2,8
same,SPOT peptide array binding signal intensity,SpSla1-D3,≤ 0
